PubChem BioAssay (NCI)
This is part of a sample that, as a whole, favours compounds with a hit. Of some 83,000 tested, about 20% had one in any assay.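 Method: cells in 96-well plates; compound added at one concentration; 48 h incubation; percent growth measured; values under 10 scored active.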 Calls of active or inactive are those of the source.

Legend:
Test in all cases: NCI-60 one-dose screen, 48 h (100 = growth as untreated, 0 = no growth, -100 = all killed)
Conditions in all cases: 10 µM unless noted
SK-MEL-2 melanoma = system: SK-MEL-2 melanoma
EKVX NSCLC = system: EKVX NSCLC
SN12C renal = system: SN12C renal
UO-31 renal = system: UO-31 renal
TK-10 renal = system: TK-10 renal
ACHN renal = system: ACHN renal
CAKI-1 renal = system: CAKI-1 renal
A498 renal = system: A498 renal
CCRF-CEM leukemia = system: CCRF-CEM leukemia
MOLT-4 leukemia = system: MOLT-4 leukemia

Measured: growth

COc1ccc(/C=N/NC(=O)c2c(N)nn(C)c2Nc2ccccc2)cc1Oc1ccccc1
inactive: SK-MEL-2 melanoma 101% | EKVX NSCLC 88.1% | SN12C renal 95.5% | UO-31 renal 71.7% | TK-10 renal 102% | ACHN renal 95.8% | CAKI-1 renal 86.6% | A498 renal 98.6% | CCRF-CEM leukemia 94.3% | MOLT-4 leukemia 90.4%

Cc1ccc([C@H]2c3[nH]c4ccccc4c3C[C@H]3C(=O)N(CCCCCCC(=O)NO)CC(=O)N23)s1
inactive: SK-MEL-2 melanoma 84.9% | EKVX NSCLC 69.4% | SN12C renal 85.1% | UO-31 renal 71.9% | TK-10 renal 64.2% | ACHN renal 85.5% | CAKI-1 renal 60.3% | A498 renal 76% | CCRF-CEM leukemia 22% | MOLT-4 leukemia 12.5%

Cc1ccc2c(n1)C(=O)C(Cl)=C(Nc1cc(C(F)(F)F)cc(C(F)(F)F)c1)C2=O
inactive: SK-MEL-2 melanoma 74.5% | EKVX NSCLC 78% | SN12C renal 92.1% | TK-10 renal 106% | CAKI-1 renal 81.4% | A498 renal 80.4%
active: UO-31 renal 9.71% | ACHN renal -64.9% | CCRF-CEM leukemia 4.75% | MOLT-4 leukemia 9.31%

C#C[C@]1(O)CC[C@H]2[C@@H]3CC=C4c5sc(NCc6ccccc6)nc5CC[C@]4(C)[C@H]3CC[C@@]21C
inactive: EKVX NSCLC 55.4% | SN12C renal 83.6% | UO-31 renal 13.2% | TK-10 renal 76.8% | ACHN renal 61.8% | CAKI-1 renal 50.6%
active: SK-MEL-2 melanoma -17.9% | A498 renal 8.6% | CCRF-CEM leukemia 6.53% | MOLT-4 leukemia -11.7%

CN1CCN(Cc2ccc(NC(=O)c3cncc(C#Cc4cnc5ccc(OCC6COC6)nn45)c3)cc2C(F)(F)F)CC1
active: SK-MEL-2 melanoma -78.4% | EKVX NSCLC -71.6% | SN12C renal -30.6% | UO-31 renal -92.3% | TK-10 renal -82.2% | ACHN renal -96.5% | CAKI-1 renal -92.8% | A498 renal -93.7% | CCRF-CEM leukemia -8.07% | MOLT-4 leukemia 1.49%

O=C1[C@@H]2Cc3c([nH]c4ccccc34)[C@@H](c3ccc(Cl)cc3)N2C(=O)CN1C1CCN(Cc2c(F)cccc2F)CC1
active: MOLT-4 leukemia 8.27%
inactive: SK-MEL-2 melanoma 67.6% | EKVX NSCLC 40.1% | SN12C renal 38.5% | UO-31 renal 24.2% | TK-10 renal 52.5% | ACHN renal 28% | CAKI-1 renal 24.6% | A498 renal 60% | CCRF-CEM leukemia 19.8%

NC1C2CCC1CN(c1cnc(C(=O)Nc3cc(F)cc4cccnc34)cn1)C2 (stereo not given)
inactive: SK-MEL-2 melanoma 101% | EKVX NSCLC 71.2% | SN12C renal 56.1% | UO-31 renal 34.9% | TK-10 renal 91.2% | ACHN renal 28.3% | CAKI-1 renal 38.5% | A498 renal 72.8% | CCRF-CEM leukemia 25% | MOLT-4 leukemia 16.3%

O=C(CCCCCCNC(=O)C(O)(O)C(F)(F)F)Nc1nc2ccccc2s1
active: SK-MEL-2 melanoma -7.95% | UO-31 renal -9.93% | TK-10 renal -3.74% | ACHN renal -22.7% | CAKI-1 renal -17.8% | A498 renal -21.7%
inactive: EKVX NSCLC 27.5% | SN12C renal 10.8% | CCRF-CEM leukemia 22.6% | MOLT-4 leukemia 15.6%

COc1ccc(OC)c(CCn2cncc2-c2c[nH]c3ccc(Cl)cc23)c1
inactive: SK-MEL-2 melanoma 19% | EKVX NSCLC 37.5% | SN12C renal 63.6% | UO-31 renal 46.6% | TK-10 renal 50.7% | ACHN renal 60.5% | CAKI-1 renal 31.3% | A498 renal 44.8% | CCRF-CEM leukemia 49.4% | MOLT-4 leukemia 25%

CCCCN1C(=O)/C(=c2\sc3n(c2=O)C2C(NN=3)N(CC)C(=O)N2CC)c2cc(C)ccc21 (stereo not given)
inactive: SK-MEL-2 melanoma 113% | EKVX NSCLC 85.2% | SN12C renal 97.9% | UO-31 renal 75% | TK-10 renal 117% | ACHN renal 95.1% | CAKI-1 renal 58.1% | A498 renal 96% | CCRF-CEM leukemia 94.7% | MOLT-4 leukemia 91.8%

C=C(C)[C@@H]1CC[C@]2(COP(=O)(OCC)OCC)CC[C@]3(C)[C@H](CC[C@@H]4[C@@]5(C)CC[C@H](OP(=O)(OCC)OCC)C(C)(C)[C@@H]5CC[C@]43C)[C@@H]12
inactive: SK-MEL-2 melanoma 67.9% | EKVX NSCLC 26.6% | SN12C renal 33.4% | UO-31 renal 22.6% | TK-10 renal 68.5% | ACHN renal 41.4% | CAKI-1 renal 35.2% | A498 renal 66.4% | CCRF-CEM leukemia 39.4% | MOLT-4 leukemia 27.8%

N#Cc1c(-c2cccs2)cc(-c2cnccn2)nc1SCC(=O)N/N=C/c1ccc(Cl)cc1
inactive: SK-MEL-2 melanoma 121% | EKVX NSCLC 93.5% | SN12C renal 104% | UO-31 renal 92.6% | TK-10 renal 130% | ACHN renal 102% | CAKI-1 renal 90.8% | A498 renal 87.1% | CCRF-CEM leukemia 87.6% | MOLT-4 leukemia 102%

C#Cc1nc(/C=C/CCCCCCC(=O)NO)cs1
active: UO-31 renal -93.1% | ACHN renal -39.1% | CAKI-1 renal -11.4% | CCRF-CEM leukemia -39.3% | MOLT-4 leukemia -14%
inactive: SK-MEL-2 melanoma 96.1% | EKVX NSCLC 89.5% | SN12C renal 90.3% | TK-10 renal 31.6% | A498 renal 73.9%

O=C(/C=C/c1cccc(Br)c1)c1cccc(OCCCCOc2cccc(C(=O)/C=C/c3cccc(Br)c3)c2)c1
inactive: SK-MEL-2 melanoma 104% | EKVX NSCLC 101% | SN12C renal 99.7% | UO-31 renal 91.4% | TK-10 renal 115% | ACHN renal 101% | CAKI-1 renal 100% | A498 renal 113% | CCRF-CEM leukemia 105% | MOLT-4 leukemia 90.4%

NC(=O)c1ncn2c(=O)n(CCF)nnc12
active: SK-MEL-2 melanoma -6.14%
inactive: EKVX NSCLC 92.5% | SN12C renal 85.5% | UO-31 renal 41% | TK-10 renal 44.3% | ACHN renal 62.2% | CAKI-1 renal 34% | A498 renal 101% | CCRF-CEM leukemia 28.5% | MOLT-4 leukemia 29.9%

COc1cc(-c2nc(-c3ccccc3)[nH]c2-c2ccnc(NCCCNS(=O)(=O)c3cccc(F)c3)n2)ccc1F
inactive: SK-MEL-2 melanoma 105% | EKVX NSCLC 80.8% | SN12C renal 93.8% | UO-31 renal 89.2% | TK-10 renal 137% | ACHN renal 88.7% | CAKI-1 renal 106% | A498 renal 68.9% | CCRF-CEM leukemia 66% | MOLT-4 leukemia 54.4%

CN1CCN(c2ccc(Nc3nc(NCCNS(=O)(=O)c4ccc5ccccc5c4)c4sccc4n3)cc2)CC1
inactive: SK-MEL-2 melanoma 103% | EKVX NSCLC 86.2% | SN12C renal 79.6% | UO-31 renal 68.9% | TK-10 renal 127% | ACHN renal 86.8% | CAKI-1 renal 69.5% | A498 renal 86.9% | CCRF-CEM leukemia 41.9% | MOLT-4 leukemia 41.6%

O=C(CSc1nnc(-c2ccc(Cl)cc2)n1-c1ccccc1)Nc1ccc(Cl)cc1
active: TK-10 renal -6.39% | ACHN renal -2.97%
inactive: SK-MEL-2 melanoma 87.3% | EKVX NSCLC 49.7% | SN12C renal 16.3% | UO-31 renal 12% | CAKI-1 renal 50.9% | A498 renal 41.4% | CCRF-CEM leukemia 53.9% | MOLT-4 leukemia 84.6%

CNC(=O)Nc1ccc(Nc2cc(-c3ccc(-n4cccn4)cc3)[nH]n2)c(C)c1
inactive: SK-MEL-2 melanoma 122% | EKVX NSCLC 109% | SN12C renal 101% | UO-31 renal 85.4% | TK-10 renal 138% | ACHN renal 109% | CAKI-1 renal 113% | A498 renal 129% | CCRF-CEM leukemia 93.1% | MOLT-4 leukemia 91.1%

C/C(=N\NC(N)=S)c1nnn(-c2ccc([N+](=O)[O-])cc2)c1C
inactive: SK-MEL-2 melanoma 110% | EKVX NSCLC 62.4% | SN12C renal 94.5% | UO-31 renal 70.5% | TK-10 renal 98.7% | ACHN renal 97% | CAKI-1 renal 90.8% | A498 renal 94% | CCRF-CEM leukemia 101% | MOLT-4 leukemia 105%

CCOP(=O)(OCC)OC[C@]12CCC(C)(C)CC1C1=CC[C@@H]3[C@@]4(C)CCCNC(C)(C)[C@@H]4CC[C@@]3(C)[C@]1(C)CC2 (stereo not given in full)
active: MOLT-4 leukemia 2.26%
inactive: SK-MEL-2 melanoma 121% | EKVX NSCLC 69.7% | SN12C renal 80.8% | UO-31 renal 58.2% | TK-10 renal 90.4% | ACHN renal 83.5% | CAKI-1 renal 53.7% | A498 renal 85.2% | CCRF-CEM leukemia 28.1%

CN(C)c1ccc(/C=N/Nc2nc(N/N=C/c3ccc(N(C)C)cc3)nc(N3CCCCC3)n2)cc1
inactive: SK-MEL-2 melanoma 111% | EKVX NSCLC 97% | SN12C renal 50.4% | UO-31 renal 80.3% | TK-10 renal 118% | ACHN renal 32.4% | CAKI-1 renal 89.9% | A498 renal 115% | CCRF-CEM leukemia 25.8% | MOLT-4 leukemia 12.1%

O=c1[nH][nH]c(-c2ccc(F)cc2)c1-c1nc2ccccc2s1
inactive: SK-MEL-2 melanoma 100% | EKVX NSCLC 90.1% | SN12C renal 82% | UO-31 renal 87.3% | TK-10 renal 154% | ACHN renal 95.1% | CAKI-1 renal 87.1% | A498 renal 67.9% | CCRF-CEM leukemia 86.6% | MOLT-4 leukemia 95.8%

CCC(=C(c1ccc(OCCN2CCCCCC2)cc1)c1ccc(OCCN2CCCCCC2)cc1)c1ccc(Cl)cc1
active: SK-MEL-2 melanoma -29.9% | CCRF-CEM leukemia 3.5% | MOLT-4 leukemia 4.03%
inactive: EKVX NSCLC 54.5% | SN12C renal 48.3% | UO-31 renal 13.6% | TK-10 renal 114% | ACHN renal 26.2% | CAKI-1 renal 44.3% | A498 renal 84.4%

CC(C)(C)Nc1nc2c(OCCc3ccccc3)cccn2c1-c1cccc(Oc2ccccc2)c1
active: SK-MEL-2 melanoma -26.2% | UO-31 renal 5.5% | ACHN renal 7.39% | CAKI-1 renal 8.12% | MOLT-4 leukemia 5.42%
inactive: EKVX NSCLC 13.5% | SN12C renal 12.3% | TK-10 renal 21.8% | A498 renal 16.2% | CCRF-CEM leukemia 15%

O=c1c2cc(-c3ccc(F)cc3F)ccc2n(O)c(=O)n1-c1cccc(C(F)(F)F)c1
inactive: CCRF-CEM leukemia 15.2%
active: SK-MEL-2 melanoma -34.3% | EKVX NSCLC 4.46% | SN12C renal 0.105% | UO-31 renal 8% | TK-10 renal 1.66% | ACHN renal 0.899% | CAKI-1 renal -16.4% | A498 renal -22.4% | MOLT-4 leukemia 0.581%

COc1ccc(N2CCN(C3=C(Cl)C(=O)c4ncccc4C3=O)CC2)cc1
inactive: SK-MEL-2 melanoma 95.1% | EKVX NSCLC 99.9% | SN12C renal 84.7% | UO-31 renal 19.2% | TK-10 renal 99.6% | CAKI-1 renal 32.3% | A498 renal 103%
active: ACHN renal -18.7% | CCRF-CEM leukemia 6.79% | MOLT-4 leukemia 4.55%
